{"source": "ChEMBL document CHEMBL2218924", "about": "“A broad activity screen in support of a chemogenomic map for kinase signalling research and drug discovery” (Biochem J, 2013)"}
{"target": "Proto-oncogene tyrosine-protein kinase receptor Ret (Homo sapiens) (UniProt P07949)", "sequence (P07949 whole entry)": "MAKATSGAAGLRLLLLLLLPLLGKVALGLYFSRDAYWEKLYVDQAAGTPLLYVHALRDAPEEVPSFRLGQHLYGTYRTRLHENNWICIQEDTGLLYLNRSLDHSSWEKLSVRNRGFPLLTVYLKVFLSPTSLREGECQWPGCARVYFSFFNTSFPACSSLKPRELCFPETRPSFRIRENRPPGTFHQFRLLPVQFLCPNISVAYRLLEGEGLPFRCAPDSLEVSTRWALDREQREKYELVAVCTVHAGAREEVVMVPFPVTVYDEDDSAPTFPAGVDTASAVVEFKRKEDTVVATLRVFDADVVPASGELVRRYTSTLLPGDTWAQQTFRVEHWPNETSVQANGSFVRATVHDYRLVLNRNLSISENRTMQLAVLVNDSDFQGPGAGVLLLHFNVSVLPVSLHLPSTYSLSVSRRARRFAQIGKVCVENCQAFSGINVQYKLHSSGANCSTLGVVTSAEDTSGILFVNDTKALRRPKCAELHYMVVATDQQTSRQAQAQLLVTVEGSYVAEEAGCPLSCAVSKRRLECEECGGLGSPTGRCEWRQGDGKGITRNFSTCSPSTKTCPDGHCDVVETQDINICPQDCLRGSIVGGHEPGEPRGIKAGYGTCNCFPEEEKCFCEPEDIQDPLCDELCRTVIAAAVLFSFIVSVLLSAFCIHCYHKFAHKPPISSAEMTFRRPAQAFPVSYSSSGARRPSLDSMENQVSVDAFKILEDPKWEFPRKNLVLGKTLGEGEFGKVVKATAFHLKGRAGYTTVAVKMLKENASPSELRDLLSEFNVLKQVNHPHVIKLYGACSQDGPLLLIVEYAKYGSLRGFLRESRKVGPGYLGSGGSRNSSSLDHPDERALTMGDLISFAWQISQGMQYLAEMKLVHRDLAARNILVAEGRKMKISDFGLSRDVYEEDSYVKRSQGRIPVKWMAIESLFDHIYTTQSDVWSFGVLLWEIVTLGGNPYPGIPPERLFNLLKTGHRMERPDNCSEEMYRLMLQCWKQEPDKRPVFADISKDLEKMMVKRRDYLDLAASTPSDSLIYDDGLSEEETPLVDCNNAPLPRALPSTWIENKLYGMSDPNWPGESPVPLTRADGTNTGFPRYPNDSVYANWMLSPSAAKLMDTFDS", "details": "at 10 µM", "units": {"residual activity": "%"}}
{"smiles": "CC(C)(C)c1cc(C=C(C#N)C#N)cc(Br)c1O", "residual activity": 108}
{"smiles": "CC(C)[C@H](CO)Nc1nc(Nc2cccc(Cl)c2)c2ncn(C(C)C)c2n1", "residual activity": 27}
{"smiles": "COC(=O)[C@@]1(O)C[C@H]2O[C@]1(C)n1c3ccccc3c3c4c(c5c6ccccc6n2c5c31)C(=O)NC4", "residual activity": 1}
{"smiles": "O=C1c2ccccc2-c2nc3nnnn3nc21", "residual activity": 114}
{"smiles": "COc1cc2ncnc(Nc3ccc(OCc4ccccc4)cc3)c2cc1OC", "residual activity": 89}
{"smiles": "O=c1[nH]c2ccccc2n1C1CCN(Cc2ccc(-c3nc4cc5[nH]cnc5cc4nc3-c3ccccc3)cc2)CC1", "residual activity": 83}
{"smiles": "CCn1cnc2c(Nc3cccc(Cl)c3)nc(N[C@@H]3CCCC[C@@H]3N)nc21", "residual activity": 25}
{"smiles": "CCc1nc(-c2ccc(OC)cc2)[nH]c1-c1ccncc1", "residual activity": 80}
{"smiles": "C[S+]([O-])c1ccc(-c2nc(-c3ccc(F)cc3)c(-c3ccncc3)[nH]2)cc1", "note": "(stereo unspecified)", "residual activity": 46}
{"smiles": "O=C1Nc2ccc3ncsc3c2/C1=C/c1c[nH]cn1", "residual activity": 0}
{"smiles": "O=C1NC(=O)c2c1c1c3ccccc3n3c1c1c2c2ccccc2n1C1CCC3O1", "residual activity": 34}
{"smiles": "c1cc(-c2cnn3cc(-c4ccc(OCCN5CCCCC5)cc4)cnc23)ccn1", "residual activity": 5}
{"smiles": "COc1cc(OC)c(/C=C2\\C(=O)Nc3ccccc32)c(OC)c1", "residual activity": 92}
{"smiles": "O=[N+]([O-])/C=C/c1ccc2c(c1)OCO2", "residual activity": 108}
{"target": "Macrophage-stimulating protein receptor (Homo sapiens) (UniProt Q04912)", "sequence (Q04912 25-304 limits assumed)": "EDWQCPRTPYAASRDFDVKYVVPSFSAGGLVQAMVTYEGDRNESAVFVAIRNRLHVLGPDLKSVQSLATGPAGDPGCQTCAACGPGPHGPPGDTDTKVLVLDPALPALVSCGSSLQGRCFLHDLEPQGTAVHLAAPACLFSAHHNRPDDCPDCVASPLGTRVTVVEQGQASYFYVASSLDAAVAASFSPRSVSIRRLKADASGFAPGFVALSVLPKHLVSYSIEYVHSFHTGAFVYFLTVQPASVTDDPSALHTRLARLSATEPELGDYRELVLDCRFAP", "sequence (Q04912 310-1400 limits assumed)": "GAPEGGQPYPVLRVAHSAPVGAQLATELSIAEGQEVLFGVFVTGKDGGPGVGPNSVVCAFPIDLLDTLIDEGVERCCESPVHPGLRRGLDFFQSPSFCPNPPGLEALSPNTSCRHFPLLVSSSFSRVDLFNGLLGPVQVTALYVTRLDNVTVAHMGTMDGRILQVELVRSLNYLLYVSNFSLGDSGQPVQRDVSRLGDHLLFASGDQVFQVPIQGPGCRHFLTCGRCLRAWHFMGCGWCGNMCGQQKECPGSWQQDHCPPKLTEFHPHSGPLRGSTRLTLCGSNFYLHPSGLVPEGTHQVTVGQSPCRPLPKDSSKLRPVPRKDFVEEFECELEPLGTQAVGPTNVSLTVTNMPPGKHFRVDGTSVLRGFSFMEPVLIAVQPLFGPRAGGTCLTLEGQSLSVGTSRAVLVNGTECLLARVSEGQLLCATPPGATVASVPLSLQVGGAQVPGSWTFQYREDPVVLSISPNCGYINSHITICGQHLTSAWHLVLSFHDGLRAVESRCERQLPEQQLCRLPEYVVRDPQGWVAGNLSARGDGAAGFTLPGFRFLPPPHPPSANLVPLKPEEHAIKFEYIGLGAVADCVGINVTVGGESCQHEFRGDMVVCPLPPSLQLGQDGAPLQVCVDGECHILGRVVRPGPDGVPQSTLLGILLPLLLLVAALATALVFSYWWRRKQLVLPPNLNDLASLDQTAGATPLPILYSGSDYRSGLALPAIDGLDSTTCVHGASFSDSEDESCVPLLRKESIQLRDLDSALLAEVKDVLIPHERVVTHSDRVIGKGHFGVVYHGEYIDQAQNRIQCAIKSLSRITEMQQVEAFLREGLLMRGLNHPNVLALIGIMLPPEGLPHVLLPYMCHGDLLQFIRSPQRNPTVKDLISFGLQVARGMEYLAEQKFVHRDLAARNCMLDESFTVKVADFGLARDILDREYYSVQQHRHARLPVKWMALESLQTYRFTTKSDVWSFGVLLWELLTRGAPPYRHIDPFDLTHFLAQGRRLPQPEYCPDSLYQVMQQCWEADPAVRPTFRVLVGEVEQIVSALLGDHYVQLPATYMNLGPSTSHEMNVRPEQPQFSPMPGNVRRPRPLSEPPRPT", "details": "at 1 µM", "units": {"residual activity": "%"}}
{"smiles": "CC(C)[C@H](CO)Nc1nc(Nc2cccc(Cl)c2)c2ncn(C(C)C)c2n1", "residual activity": 92}
{"smiles": "COC(=O)[C@@]1(O)C[C@H]2O[C@]1(C)n1c3ccccc3c3c4c(c5c6ccccc6n2c5c31)C(=O)NC4", "residual activity": 33}
{"smiles": "N/C(=N\\[N+](=O)[O-])N/N=C\\c1ccc(-c2cccc([N+](=O)[O-])c2)o1", "residual activity": 63}
{"smiles": "COc1cc2ncnc(Nc3ccc(OCc4ccccc4)cc3)c2cc1OC", "residual activity": 88}
{"smiles": "O=c1[nH]c2ccccc2n1C1CCN(Cc2ccc(-c3nc4cc5[nH]cnc5cc4nc3-c3ccccc3)cc2)CC1", "residual activity": 103}
{"smiles": "CCn1cnc2c(Nc3cccc(Cl)c3)nc(N[C@@H]3CCCC[C@@H]3N)nc21", "residual activity": 85}
{"smiles": "C[S+]([O-])c1ccc(-c2nc(-c3ccc(F)cc3)c(-c3ccncc3)[nH]2)cc1", "note": "(stereo unspecified)", "residual activity": 105}
{"smiles": "O=C1Nc2ccc3ncsc3c2/C1=C/c1c[nH]cn1", "residual activity": 60}
{"smiles": "c1cc(-c2cnn3cc(-c4ccc(OCCN5CCCCC5)cc4)cnc23)ccn1", "residual activity": 104}
{"smiles": "COc1cc(OC)c(/C=C2\\C(=O)Nc3ccccc32)c(OC)c1", "residual activity": 77}
{"smiles": "COc1ccc2c(c[n+](C)c3c4cc5c(cc4ccc23)OCO5)c1OC", "residual activity": 86}
{"smiles": "O=[N+]([O-])/C=C/c1ccc2c(c1)OCO2", "residual activity": 100}
